In the library only some 3.5% were active in any assay of this set; here they are far more common.
MITF inh: blocks human microphthalmia-associated transcription factor. AlphaScreen MITF homodimerization, bead proximity signal. inhibition, % at 2.6 µM. 0.91% of 650,000 active. AID 1259374; in the data active = inhibition above about 50%
TEAD-YAP inh: TEAD-YAP interaction inhibition. HEK-TIYL cells, TEAD-Gal4/YAP UAS-luciferase luminescence. inhibition, % at 9.12 µM. 1.4% of 640,000 active. AID 1259422; in the data active = inhibition above about 32%
GPR151 activ: activates the human receptor GPR151; PathHunter beta-arrestin GPR151 cells, luminescence; 1% of 650,000 active; AID 1508602; Q8TDV0; activation, % at 11.2 µM; in the data active = activation above about 4.9%
Target sequence (Q8TDV0 whole entry, looked up): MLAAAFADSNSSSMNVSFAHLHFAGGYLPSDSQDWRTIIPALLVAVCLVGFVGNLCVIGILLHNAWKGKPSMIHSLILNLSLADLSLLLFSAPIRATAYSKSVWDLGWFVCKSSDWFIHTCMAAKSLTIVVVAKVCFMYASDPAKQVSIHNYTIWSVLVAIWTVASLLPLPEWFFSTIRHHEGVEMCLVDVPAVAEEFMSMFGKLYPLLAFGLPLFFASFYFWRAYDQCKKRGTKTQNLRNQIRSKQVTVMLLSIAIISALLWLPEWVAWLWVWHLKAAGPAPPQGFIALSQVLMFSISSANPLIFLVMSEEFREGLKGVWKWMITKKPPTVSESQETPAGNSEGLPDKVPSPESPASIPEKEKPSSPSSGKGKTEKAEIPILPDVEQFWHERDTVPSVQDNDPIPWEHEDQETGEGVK
FBW7 act: human FBW7 E3 ligase activation, primary screen. Q969H0. AlphaScreen FBW7–phospho-cyclin E peptide binding, activator screen. normalized activity (activation), % at 26.1 µM. 0.13% of 650,000 active; in the data active = normalized activity above about 1.9%;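 note: purified mutant Fbw7 with reduced substrate affinity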
MITF inh conf: human MITF inhibition, confirmation. shares compounds with MITF inh. AlphaScreen MITF homodimerization, biotin/His-MITF beads. inhibition, % at 2.6 µM. 16% of 4,700 active. AID 1259372;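 active = inhibition above a cutoff derived from the DMSO control wells, cut at about 28% in these data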;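 note: inhibitors lower the bead chemiluminescence by keeping MITF from dimerizing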
AlphaScreen intf2: AlphaScreen optical interference, counter-screen; LysRS AlphaScreen counterscreen, signal interference, triplicate; inhibition, % at 2.6 µM; 7.6% of 4,700 active; shares compounds with MITF inh;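 active = inhibition above a cutoff derived from the DMSO control wells, cut at about 30% in these data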
Large screens that a line does not name were inactive (follow-up assays come after a bar, where shown).

CC(C)(C)c1ccc(S(=O)CC(O)CSc2nc(-c3ccccc3)cc(-c3ccccc3)c2C#N)cc1 (centres undefined)	none
CCOC(=O)N1CCN(S(=O)(=O)c2ccc(C(=O)Nc3sc4c(c3C(N)=O)CCN(C(=O)OCC)C4)cc2)CC1	none
O=C(Nc1ccc(Oc2ccccc2)cc1)c1cccc(S(=O)(=O)N2CCOCC2)c1	TEAD-YAP inh 34
Oc1cccc(/C=N/Nc2ncnc3nc[nH]c23)c1	none
CC(=O)c1cccc(NC(=O)COc2ccc(S(=O)(=O)NCc3ccccc3)cc2)c1	none
C=CCNC(=O)C1CCCN1C(=O)NC1CCCCC1 (centres undefined)	MITF inh 66 | MITF inh conf inactive | AlphaScreen intf2 inactive
CC(C)C1N=C2c3ccccc3N=C(SCc3ccccc3F)N2C1=O (centres undefined)	none
Cc1cc(=O)n(C)c(=O)n1CCCCCCN1CCOCC1	MITF inh 55 | MITF inh conf inactive | AlphaScreen intf2 inactive
O=C(N/N=C/c1cc(Cl)cc(Cl)c1O)c1ccncc1	MITF inh 96, TEAD-YAP inh 32
Cc1ccc(C(=O)Nc2c(C)n(C)n(-c3ccccc3)c2=O)cc1C	none
CCOC(=O)c1c(C)oc2ccc(NS(=O)(=O)c3ccc(Br)cc3)cc12	none
Cc1cccc(OS(=O)(=O)c2cn(C)c(=O)n(C)c2=O)c1	FBW7 act 3.6
COC(=O)c1sc(NC(=O)CN2CCCCC2C)c(C(=O)OC)c1C (centres undefined)	MITF inh 59 | MITF inh conf inactive | AlphaScreen intf2 inactive
COc1cccc(OCC(=O)NCc2ccccn2)c1	none
CCN1CCN(C2CCN(Cc3ccccc3[N+](=O)[O-])CC2)CC1	none
Fc1ccccc1CN1CCCCCC1	none
CC(=O)Nc1ccc(-c2nc3ccc(NC(C)=O)cc3[nH]2)cc1	none
COc1ccc(Br)cc1C1SCCN1S(=O)(=O)c1ccc(I)cc1 (centres undefined)	none
O=C(C1CCN(Cc2cccnc2)CC1)N1CCN(C/C=C/c2ccccc2)CC1	MITF inh 58 | MITF inh conf inactive | AlphaScreen intf2 inactive
CCCCCOC(=O)C1=C(C)NC2=C(C(=O)CC(C)(C)C2)C1c1ccccc1I (centres undefined)	MITF inh 60.6 | MITF inh conf inactive | AlphaScreen intf2 inactive
C=CCc1ccccc1OCCOCCN1CCN(C)CC1	MITF inh 60 | MITF inh conf inactive | AlphaScreen intf2 inactive
O=C(Nc1nccs1)c1cn(-c2ccccc2)nc1-c1cccnc1	TEAD-YAP inh 38
COC(=O)CCCC[C@H]1SC[C@H]2NC(=O)N[C@]21O	MITF inh 84 | MITF inh conf 107 | AlphaScreen intf2 92
CC(C)n1c(NCCN2CCOCC2)nc2c(Nc3ccccc3)ncnc21	TEAD-YAP inh 41.1
COc1cc(/C=N/NC(=O)c2ccccn2)ccc1OC(C)=O	none
O=c1c2c3c(sc2nc2n1CCCCC2)CCC3	MITF inh 70.6 | MITF inh conf inactive | AlphaScreen intf2 inactive
COCCNCCOc1c(Cl)cc(C)cc1Br	MITF inh 64 | MITF inh conf inactive | AlphaScreen intf2 inactive
CC(=O)N(C1=C(Nc2ccccc2)C(=O)c2ccccc2C1=O)c1ccccc1	none
CCc1nc(C)ccc1OCc1nc2ccncc2[nH]1	MITF inh 58.0 | MITF inh conf inactive | AlphaScreen intf2 inactive
COc1cccc(NC(=S)NN2CCN(C)CC2)c1	none
CCC1CCCCN1C(=O)COC(=O)/C(C#N)=C/c1ccc2c(c1)OCO2 (centres undefined)	none
C=CCNc1nc(-c2c[nH]c3ccccc23)cs1	none
Clc1ccc(CN2CCN(C3CC4CCC3C4)CC2)cc1 (centres undefined)	MITF inh 78.9 | MITF inh conf inactive | AlphaScreen intf2 inactive
Cc1nnc(C)c2c(C)n(C(C)c3ccccc3)c(C)c12 (centres undefined)	none
Cc1ccc(-c2nc(N3CCN(C)CC3)c3ccccc3n2)cc1	none
CCc1cccc(OCC(O)CNCc2cccnc2)c1 (centres undefined)	MITF inh 76 | MITF inh conf inactive | AlphaScreen intf2 inactive
Cc1c(Cl)cccc1N(CC(=O)Nc1ccccc1Cl)S(C)(=O)=O	none
O=C(CCN1C(=O)c2ccccc2C1=O)CN1CCC(Cn2cnc3ccccc32)CC1	MITF inh 59 | MITF inh conf inactive | AlphaScreen intf2 inactive
